Data from the supplement of paper PMC6522484.
± gives the standard deviation of the averaged measurements.

Key:
DLD1 [1] = experiment: cell viability (CellTiter-Glo) relative to plate median (fraction of plate median); higher = more viable cells; conditions: 5 µM; treatment time 24 h; reporter: 7TFP
Outline: (§1)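 For this screen, colorectal cancer cell lines carrying stable lentiviral TCF/Wnt firefly luciferase reporters, either 7TFP or TCF4/Wnt, were seeded into 384-well plates. A day's wait of 24 h preceded addition of library compounds at a final 5 µM, which stayed on the cells for 24 h. Firefly luciferase or CellTiterGlo luminescence, read on parallel plates, was normalised to the plate median per well, and the reported value is the mean of two independent replicates.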

HCT116 = experiment: as above; conditions: 5 µM; treatment time 24 h; reporter: TCF4/Wnt
Outline: as §1

SW480 [2] = experiment: as above; conditions: 5 µM; treatment time 24 h; reporter: 7TFP
Outline: as §1

DLD1 [3] = experiment: TCF/Wnt firefly luciferase reporter signal relative to plate median (fraction of plate median); higher = higher Wnt reporter signal; conditions: 5 µM; treatment time 24 h; reporter: 7TFP
Outline: as §1

SW480 [4] = experiment: as above; conditions: 5 µM; treatment time 24 h; reporter: 7TFP
Outline: as §1

Row | SMILES | cell viability (DLD1 [1]) | cell viability (HCT116) | cell viability (SW480 [2]) | TCF/Wnt firefly luciferase reporter signal (DLD1 [3]) | TCF/Wnt firefly luciferase reporter signal (SW480 [4])
1 | CS(C)(=O)=O | 1.01 ± 0.081 | 1.05 ± 0.071 | 0.962 ± 0.035 | 1.26 ± 0.071 | 1.05 ± 0.064
2 | Oc1ccc2c(c1)O[C@H](c1ccc(O)c(O)c1)[C@@H](O)C2 | 1.07 ± 0.014 | 1.04 ± 0.028 | 1.05 ± 0.096 | 0.926 ± 0.058 | 0.9675 ± 0.005
3 | CC/C(=C(\c1ccccc1)c1ccc(OCCN(C)C)cc1)c1ccccc1 | 1.08 ± 0.05 | 1.04 ± 0.064 | 1.05 ± 0.021 | 0.872 ± 0.15 | 0.859 ± 0.14
4 | CC(C)CCCC(C)C1CCC2C3=CCC4CC(O)CCC4(C)C3CCC21C (stereo not given) | 1.05 ± 0.064 | 1.07 ± 0.11 | 1.02 ± 0.043 | 0.891 ± 0.083 | 0.897 ± 0.12
5 | COc1ccc(C[C@H](N)C(=O)N[C@H]2[C@@H](O)[C@H](n3cnc4c(N(C)C)ncnc43)O[C@@H]2CO)cc1 | 0.892 ± 0.1 | 0.908 ± 0.04 | 0.9485 ± 0.00071 | 0.999 ± 0.03 | 1.05 ± 0.042
6 | COc1ccc2c(c1)CC[C@@H]1[C@@H]2CC[C@]2(C)[C@@H](O)CC[C@@H]12 | 0.928 ± 0.093 | 0.953 ± 0.15 | 1 ± 0.064 | 0.885 ± 0.18 | 0.969 ± 0.16
7 | CC(=O)OCC(=O)[C@@]1(O)[C@H](C)C[C@H]2[C@@H]3CCC4=CC(=O)C=C[C@]4(C)[C@@]3(F)[C@@H](O)C[C@@]21C | 1.06 ± 0.085 | 0.952 ± 0.054 | 1.02 ± 0.088 | 0.958 ± 0.037 | 0.969 ± 0.044
8 | CC(=O)Oc1cc(OC(C)=O)c2c(c1)O[C@H](c1ccc(OC(C)=O)c(OC(C)=O)c1)[C@H](OC(C)=O)C2 | 1 ± 0.055 | 0.972 ± 0.15 | 1.01 ± 0.016 | 0.921 ± 0.044 | 1 ± 0.015
9 | O=C(O)[C@]1(O)C[C@@H](O)[C@@H](O)[C@H](O)C1 | 0.982 ± 0.04 | 1.05 ± 0.16 | 0.934 ± 0.033 | 1.08 ± 0.16 | 0.923 ± 0.17
10 | COC(=O)CC[C@@H](C)[C@H]1CC[C@H]2[C@@H]3[C@H](O)C[C@@H]4C[C@H](O)CC[C@]4(C)[C@H]3C[C@H](O)[C@]12C | 0.98 ± 0.0099 | 1.06 | 1.005 ± 0.0071 | 1.21 ± 0.014 | 1.09 ± 0.092
11 | COc1ccc2c(c1)OC/C(=C/c1ccc(OC)c(OC)c1)C2=O | 0.936 ± 0.028 | 0.989 ± 0.086 | 0.966 ± 0.028 | 0.92 ± 0.021 | 0.972 ± 0.083
12 | CNCCC=C1c2ccccc2CCc2ccccc21 | 0.9585 ± 0.00071 | 0.979 ± 0.12 | 0.972 ± 0.0057 | 1.02 ± 0.079 | 1.04 ± 0.12
13 | COc1cc2occ(-c3ccccc3)c(=O)c2c(OC)c1C | 0.982 ± 0.015 | 1 ± 0.025 | 0.958 ± 0.021 | 1.15 ± 0.16 | 1.12 ± 0.05
14 | COc1cc2ccc(=O)oc2c(OC)c1OC | 1.05 ± 0.075 | 1.05 ± 0.064 | 1.025 ± 0.0071 | 0.993 ± 0.081 | 0.931 ± 0.045
15 | O=C(C1CCCCC1)N1CC(=O)N2CCc3ccccc3C2C1 (stereo not given) | 0.9955 ± 0.0064 | 0.984 ± 0.037 | 0.98 ± 0.042 | 1.02 ± 0.034 | 0.918 ± 0.12
16 | O=C([O-])c1ccccc1O.[Na+] | 1.06 ± 0.035 | 1.02 ± 0.077 | 1.07 ± 0.028 | 1.04 ± 0.09 | 1.02 ± 0.014
17 | CCN[C@@H]1C[C@H](N)[C@@H](O[C@H]2OC(CN)=CC[C@H]2N)[C@H](O)[C@H]1O[C@H]1OC[C@](C)(O)[C@H](NC)[C@H]1O | 0.992 ± 0.026 | 0.903 ± 0.052 | 0.978 ± 0.025 | 0.906 ± 0.15 | 0.953 ± 0.021
18 | CCCCOc1cc(CC2CNC(=O)N2)ccc1OC (stereo not given) | 0.999 ± 0.016 | 0.921 ± 0.081 | 0.912 ± 0.011 | 1.015 ± 0.0071 | 1.04 ± 0.19
19 | CC(C)C[C@@H]1NC(=O)[C@H](CCCN)NC(=O)[C@H](C(C)C)NC(=O)[C@H](Cc2ccc(O)cc2)N[C@@H](CCC(=O)O)C(=O)N[C@@H](CC(N)=O)C(=O)[C@@H](Cc2ccccc2)NC(=O)[C@H](Cc2ccccc2)NC(=O)[C@@H]2CCCN2C(=O)[C@@H](Cc2ccccc2)NC1=O | 0.894 ± 0.091 | 0.71 ± 0.072 | 0.486 ± 0.082 | 0.685 ± 0.041 | 0.469 ± 0.1
20 | COc1cc2nc(N3CCN(C(=O)C4CCCO4)CC3)nc(N)c2cc1OC (stereo not given) | 1.05 ± 0.05 | 0.991 ± 0.11 | 1.03 ± 0.05 | 1.14 ± 0.13 | 1 ± 0.039
21 | CC[C@@H](C)c1cc(=O)c2c(CO)cc3c(c2o1)C(=O)c1c(O)cccc1C3=O [Espicufolin] | 1.09 ± 0.092 | 1.13 ± 0.057 | 1.055 ± 0.0071 | 1.29 ± 0.15 | 1.06 ± 0.057
22 | COc1ccc(-c2cc(=O)c3c(O)cc(O)cc3o2)cc1 | 1.03 ± 0.08 | 0.935 ± 0.019 | 1.05 ± 0.064 | 0.912 ± 0.026 | 1.01 ± 0.091
23 | CC(=O)N(c1onc(C)c1C)S(=O)(=O)c1ccc(N)cc1 | 1.02 ± 0.034 | 1.05 ± 0.19 | 0.935 ± 0.06 | 0.933 ± 0.0014 | 0.985 ± 0.021
24 | C=CC(C)(O)CCC1C(=C)CC(OC(C)=O)C2C(C)(C)CCCC12C (stereo not given) | 0.929 ± 0.03 | 0.908 ± 0.041 | 0.971 ± 0.033 | 0.798 ± 0.013 | 0.87 ± 0.17
25 | O=C(/C=C(\O)c1ccccc1)c1ccccc1O [2',beta-DIHYDROXYCHALCONE] | 1.07 ± 0.16 | 1.17 ± 0.16 | 1.08 ± 0.014 | 1.01 ± 0.17 | 1.1 ± 0.021
26 | O=C(c1c[nH]c2ccccc12)C(O)CO (stereo not given) [1-(3-Indolyl)-2,3-dihydroxypropan-1-one] | 0.989 ± 0.072 | 1.02 ± 0.06 | 0.966 ± 0.046 | 1.12 ± 0.028 | 1 ± 0.079
27 | Cc1ccccc1N1C(=O)c2cc(S(N)(=O)=O)c(Cl)cc2NC1C (stereo not given) | 1.06 ± 0.078 | 1.02 ± 0.035 | 1.02 | 1.03 ± 0.072 | 0.938 ± 0.19
28 | CCN(CC)Cc1cc(Nc2ccnc3cc(Cl)ccc23)ccc1O | 0.908 ± 0.064 | 0.967 ± 0.016 | 0.946 ± 0.051 | 0.952 ± 0.17 | 0.921 ± 0.25
